Screening results as filed in PubChem BioAssay.
Only some compounds are listed: those with a hit (about 3.4% of all), similar ones and a draw of the others.
HSF1 inhib: HSF1 inhibition; NIH3T3-HGL HSE-luciferase, MG132-induced, luminescence 8 h; hits give low values; activity change, negative = inhibition, % at 7.5 µM (by protocol); AID 2098; 300,000 tested, 0.77% active;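 active = more than half of replicate wells show activity change below -50%, luminescence cut by over half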;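 also: luciferase reports HSF-1 transcriptional activity via heat shock element; 0% = median of DMSO wells and -100% = zero luminescence signal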
esBAF inh: inhibitors of esBAF chromatin remodeling in mouse ES cells; AID 602393; 350,000 tested, 2% active; reporter increase, % at 12.5 µM; Bmi1-luciferase knock-in reporter, 24 h; 100% = twice the neutral-well signal; in the data active = activation above about 40%;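 also: 0% = median of the plate's neutral control wells and 100% = double that signal; a rise in the Bmi1 reporter signal indicates esBAF inhibition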
Vif imaging: inhibitors of HIV Vif; AID 602346; 340,000 tested, 0.35% active; HEK293T cells, Vif self-association by quenched fluorescence, imaging, 24 h; inhibition, % at 7.49 µM; in the data active = inhibition above about 50%, passing the limit was not always enough
HSF1 activator: increases HSF-1 driven luciferase reporter signal; 300,000 tested, 1.7% active; AID 504408; NIH3T3-HGL HSF-1 luciferase reporter, MG132, 8 h; 100% = twice DMSO control signal; activation, % at 9 µM;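 active = mean replicate activation of at least 50% with a set share of replicates each reaching 50%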;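 also: 0% = median of the neutral control wells and 100% = twice that signal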
* marks the source's active call; other numbers are inactive results; ? = inconclusive; / = no result shown.

SMILES	HSF1 inhib	esBAF inh	Vif imaging	HSF1 activator
O=C(CC1(O)C(=O)Nc2ccc(Br)cc21)c1ccc2c(c1)OCO2 (configuration not stated)	8	3	1	57*
COc1ccc(-c2noc(C3CCCN(C(=O)Nc4ccccc4)C3)n2)cc1 (configuration not stated)	2	59*	-8	13
COCCN1CCN(c2c(C)c(C)nc3cc(-c4cccc(OC)c4)nn23)CC1	6	52*	1	26
O=C(NC(=S)N(CCc1ccccc1)CCc1ccccc1)c1ccco1	97	/	-5	68*
O=C1C(Cc2ccccc2)Nc2ncnc(N3CCN(c4ccccc4)CC3)c2N1Cc1ccccc1 (configuration not stated)	-67*	6	2	-75
Oc1ccccc1C1NN=C(c2ccccc2)S1 (configuration not stated)	71	1	-12	81*
Cc1ccc(NC(=O)c2ccc(CSc3nccc(C)n3)cc2)cc1	3	25	?	9
Cc1ccc(-c2nnc(-c3cc(C)on3)o2)cc1	28	-7	-7	45
O=C(OCc1cnc(Cl)s1)c1ccccc1Cl	5	37	8	25
Cc1nc2ccc(NC(=O)c3ccc(Cl)s3)cc2s1	25	79*	5	34
Cc1nnc(SCc2cccc(CSc3nnc(C)s3)c2)s1	19	?	1	0
Fc1cc(F)c2nc(N3CCCCC3)sc2c1	-13	66*	1	-29
COc1ccc(NC(=O)N(C)C[C@@H]2Oc3c(NC(=O)Nc4cccc5ccccc45)cccc3C(=O)N([C@H](C)CO)C[C@H]2C)cc1	/	6	/	/
CCOC(=O)c1c(C)[nH]c(C(C)=NNC(=O)c2cccs2)c1C	/	77*	-5	/
O=C(O)CCc1ccc(-c2ccccc2)n1-c1cccc(C(=O)O)c1	-7	39	3	14
O=C(c1ccccc1)c1ccc2nc(-c3ccco3)c(-c3ccco3)nc2c1	19	40	-4	89*
CC(C)(C)c1ccc(/C=C(\c2nc3ccccc3[nH]2)S(=O)(=O)c2ccccc2)cc1	60	-66	-3	57*
CCN(CC)c1ccc2c(C)c(Cl)c(=O)oc2c1	-5	/	4	-2
Cc1cccc2c(N=Nc3ccccc3)c(O)[nH]c12	26	/	-2	61*
O=C(Nc1nnc(Cc2ccccc2)s1)Nc1ccccc1F	8	53*	-3	4
C[C@@H]1CCCCO[C@H](CN(C)Cc2ccc3c(c2)OCO3)[C@H](C)CN([C@@H](C)CO)C(=O)c2cc(NS(C)(=O)=O)ccc2O1	/	-10	/	/
C[C@@H]1CN([C@H](C)CO)C(=O)c2cc(NC(=O)c3ccncc3)ccc2O[C@H]1CN(C)C(=O)NC1CCCCC1	/	2	/	/
Cc1ccnc(NC(=O)CNC(=O)c2sc3ccccc3c2Cl)c1	-12	52*	-3	-6
Cc1ccccc1S(=O)(=O)N1C[C@@H](O)COC[C@H]2O[C@@H](CC(=O)N3CCN(C)CC3)CC[C@@H]21	/	6	/	/
Cc1ccc(C2NC(=S)N3C(c4ccc(C)cc4)NC(=S)N23)cc1 (configuration not stated)	/	61*	7	/
SMILES	HSF1 inhib	esBAF inh	Vif imaging	HSF1 activator
CC(C)CCNc1nc2c(cc1C#N)COC(C)(C)C2	1	5	1	-14
COc1ccc(-c2cc3ccc(O)cc3oc2=O)cc1OC	-2	21	-2	14
COc1cccc(NC(=O)CSc2nnc(-c3cc(C)n(-c4ccccc4)c3C)o2)c1	-53*	/	4	-66
CN(C)S(=O)(=O)c1ccc(NC(=O)COC(=O)C2COc3ccccc3O2)cc1 (configuration not stated)	1	-6	67*	-10
COc1cc(Cl)c(C)cc1NC(=O)COc1ccc(C)nc1[N+](=O)[O-]	/	81*	3	/
N#C/C(=C\c1ccc(-c2ccc(C(=O)O)cc2)o1)C(=O)Nc1ccc(F)cc1	1	2	-1	11
COc1ccc(C#Cc2ccc3c(c2)[C@@H]2[C@@H](CCN2S(=O)(=O)c2ccc(OC)cc2)[C@@H](CO)N3C)cc1	/	-2	/	/
CN1CCN(c2ccc(CNC(=O)c3cc4ccccc4o3)cc2)CC1	-2	/	-9	1
COC(=O)c1ccccc1OCCOc1ccccc1C(=O)OC	-6	-7	-5	-1
Cc1[nH]c2ccccc2c1/C=C/C(=O)c1ccccc1	19	/	-13	47
Cc1nc(C)c(-c2ccc(SCc3ccccc3C)nn2)s1	7	52*	-1	31
Cc1sc(NC(=O)CSc2nnc(-c3ccccc3)o2)c(C#N)c1C	27	12	2	43
COc1cccc(C(O)c2nc(-c3ccc(N(C)C)cc3)cs2)c1 (configuration not stated)	/	45*	-32	/
CN1[C@H](C(=O)NC2CCC2)[C@@H](CO)[C@@H]2Cn3c(ccc(/C=C/c4ccccc4)c3=O)[C@@H]21	/	4	/	/
CC(=O)N(C)C[C@@H]1Oc2ncc(-c3cccc(C#N)c3)cc2C(=O)N([C@@H](C)CO)C[C@@H]1C	/	3	/	/
CN(C)c1cc(Nc2ccc(O)cc2)c([N+](=O)[O-])c2nonc12	-25	/	6	-41
Cc1cc(C)c(S(=O)(=O)ON2C(=O)c3ccccc3C2=O)cc1C	42	-5	4	62*
CCN1C(=O)c2ccccc2S(=O)c2ccc(C(=O)N3CCCC3)cc21 (configuration not stated)	-85*	3	-4	-88
CC1CCN(C(=O)CSc2nc3c(cnn3-c3ccccc3)c(=O)[nH]2)CC1	0	-1	-16	-1
CCCNC(=O)Nc1ccc2c(c1)C(=O)N(C)C[C@H](OC)[C@@H](C)CN(CCC)[C@H](C)CO2	/	2	/	/
COc1cc(C=O)ccc1OCc1cccc(Br)c1	24	/	5	63*
C=CCN(CC=C)CCOc1ccc(C)cc1[N+](=O)[O-]	17	53*	-9	33
Cc1ccc(O)c(CNc2cccc(C)n2)c1	21	15	-4	27
COc1ccc(/C=C/C(=O)c2ccc3c(c2)OCO3)cc1OC	/	-7	-2	/
CN(C)C(=O)C[C@@H]1CC[C@H](NC(=O)C2CCC2)[C@@H](CO)O1	/	-6	/	/
CO[C@@H]1CN(C)C(=O)c2cc(NC(=O)c3ccc(F)cc3)ccc2OC[C@@H](C)N(C(=O)CN(C)C)C[C@H]1C	/	4	/	/
